# Test results reported in PubChem BioAssay (NCI).
# About 83,000 compounds went through this panel and 20% of them were active in at least one assay; those are over-represented in the sample as a whole.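 Percent growth is the endpoint: 0 to 100 indicates growth inhibition (40 means 60% inhibition), 0 means no net growth, and negative values indicate cell death.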 Unmarked numbers belong to inactive results. Calls of active or inactive are those of the source. The calls were made as follows: active = growth percent below 10; inactive = the rest.
# System: HL-60(TB) leukemia
# Assay: NCI-60 one-dose screen, 48 h (100 = growth as untreated, 0 = no growth, -100 = all killed)
# Conditions: 10 µM unless noted
row,Compound,growth
1,COc1ccc(C(=O)/C=C/c2cccc([N+](=O)[O-])c2)c(OC)c1,-10.4% (active)
2,COc1cc(/C=C2\C(=O)N(c3c(Cl)cccc3Cl)c3ccccc32)cc(OC)c1OCCCCCCn1c2ccccc2c(=O)c2ccccc21,106%
3,CC(=O)[C@@H]1CC[C@]2(C(=O)O)CC[C@]3(C)[C@H](CC[C@@H]4[C@@]5(C)Cc6c([nH]c7ccccc67)C(C)(C)[C@@H]5CC[C@]43C)[C@@H]12,53.4%
4,CNC(=O)c1cc(Oc2ccc3c(c2)sc2nc(-c4ccc(Cl)cc4)cn23)ccn1,88.4%
5,O=C(c1ccccc1)C(Sc1ccccc1)c1ccccc1 (stereo not given),84.1%
6,O=c1oc2c3ccc4cnccc4c3[nH]c2c2ccccc12,27.1%
7,FCc1ncc(-c2ccc(C(F)(F)F)cc2)c(NC2CCCCCC2)n1,-25.6% [100 µM] (active)
8,O=C(/C=C/c1ccc(C(F)(F)F)cc1)c1ccc(Nc2nc(NCCO)nc(Nc3ccc(Cl)cc3)n2)cc1,77%
9,CC(=O)OC[C@]12CC[C@@H](/C(C)=N/O)[C@@H]1[C@H]1CC[C@@H]3[C@@]4(C)CCCNC(C)(C)[C@@H]4CC[C@@]3(C)[C@]1(C)CC2,37.7%
10,F,28.1% [6.87 mM]
11,COc1cc(C(=O)/C=C/c2cc(C(=O)c3cc(OC)c(OC)c(OC)c3)ccc2OC)ccc1N,3.92% (active)
12,CCC(C)(C)C(=O)O[C@H]1C[C@@H](C)C=C2C=C[C@H](C)[C@H](CC[C@@H]3C[C@@H](O)CC(=O)O3)[C@H]21,77.1%
13,CC/C=C\C[C@H](O)C/C=C1/C(=O)C=C[C@@H]1C/C=C\CCCC(=O)OC(C)C,-38.3% (active)
14,CCOC(=O)c1c(C)nc2c(c1N)/C(=C/c1cc(OC)c(OC)c(OC)c1)C(=O)N2c1ccc(OC)cc1,28.2%
15,CN1CCN(Cc2ccc(NC(=O)c3[nH]ncc3Nc3cc(OC4CCCC4)ncn3)cc2)CC1,-12.7% (active)
16,CCCCCCCCCN(CCCCCCCCC)C(C)C(=O)c1ccc2cc(Br)c3ccccc3c2c1 (stereo not given),102%
17,NC(=O)C1CCCN(Cc2c[nH]c3ccccc23)C1 (stereo not given),102%
18,NC(=O)c1cc(Cl)ccc1NC(=O)COc1ccccc1,-0.779% (active)
19,COc1ccc2c(c1)c(-c1nn3cc(-c4cccs4)nc3s1)cn2C,82.7%
20,CC(=O)c1ccc(Nc2nc(C(C)=O)c(C)s2)cc1,88%

row,Compound,growth
1,COc1cc(/C=C/C(=O)/C=C/c2cc(OC)c3c(c2)OCO3)cc2c1OCO2,68.6%
2,COC(=O)CC[C@@H](C)[C@H]1CC[C@H]2[C@@H]3CC[C@@H]4C[C@H](O)CC[C@]4(C)[C@H]3C[C@H](O)[C@]12C,96.9%
3,Cc1ccc(-c2cnc3sc4ccc(Cl)cc4n23)cc1,90.5%
4,COc1ccc(O)c(N=Nc2nccs2)c1,-22.5% (active)
5,COCCNC(=O)Cc1cc(-c2ccc(Cl)cc2)n(-c2ccccc2)c1C,66.4%
6,O=C1C=CC(=O)N1Cc1ccco1,108%
7,CN(CCc1ccccc1)C(=S)N(C(=O)c1ccc([N+](=O)[O-])cc1)c1ccc(Cl)cc1,45%
8,CN1C2CCC1/C(=C\c1ccc(F)cc1)C(=O)/C2=C/c1ccc(F)cc1,12.1%
9,CC(C)(C)OC(=O)N1C/C(=C\c2ccoc2)C(=O)/C(=C/c2ccoc2)C1,87.6%
10,COc1ccccc1/C=C/C1=C(C)CCC(c2ccccc2OC)C1C (stereo not given),-41.1% (active)
11,O=CN1N=C(c2cccc(Nc3ccnc4cc(Cl)ccc34)c2)CC1c1ccc(Cl)cc1 (stereo not given),-4.94% (active)
12,O=C(/C=C/c1cn(-c2ccccc2)nc1-c1ccccc1)CCC(=O)NO,98.3%
13,COc1ccc(-c2nc3cc(C(=O)Nc4cc(OC)c(OC)c(OC)c4)ccc3n2C2CCCCC2)cc1,85.9%
14,CC(=O)O[C@H]1C[C@@H]2C(C)(C)C(=O)CC[C@@]2(C)c2ccc(C(C)C)cc21,99.2%
15,O=C(/C(=C/c1cccc([N+](=O)[O-])c1)c1ccccc1)c1ccccc1,10.6%
16,CC1=C2C(=C[C@@](C)(CO)[C@@H]2OC(=O)N(C)CCN(C)C(=O)OC(C)(C)C)C(=O)[C@](C)(O)C12CC2,46.1%
17,NC(=O)Nc1ccc2ncnc(Nc3ccc(Cl)cc3)c2c1,99.9%
18,COc1ccc(/C=C/C(=O)c2ccc([N+](=O)[O-])cc2)cc1,82%
19,COc1ccc2c(c1)Oc1nc(N)c(C#N)c(N)c1C2Sc1ccc(SC)cc1 (stereo not given),-22.3% (active)
20,C=C(C)[C@@H]1CC[C@]2(C(=O)N3CCN(CC)CC3)CC[C@]3(C)[C@H](CC[C@@H]4[C@@](C)(CCC(=O)N5CCN(CC)CC5)[C@H](C(=C)C)CC[C@]43C)[C@@H]12,30.4%
